The results in this text go back to PubChem BioAssay.

Records with an inconclusive call do not appear. The source made the active and inactive calls. Unless noted, no cut-off is given here; in the data, nearly all actives have AC50 up to about 26 µM.

One may read the viability as a read-out of living cells in per cent, often relative to untreated cells. In general, AC50 refers to the midpoint of the concentration-response curve, whichever way the signal moves.

One test is described as follows: liver-stage malaria parasite growth inhibition, primary screen, cell-based, HepG2, luciferase luminescence, HepG2 viability (AID 624349; in the data active = parasite load remaining mostly below about 12%, no sharp cut-off; inactive = mostly above about 10%;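 note: 100% = mean of DMSO negative control wells on the same plate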). To be noted: P. berghei liver stage in HepG2, luciferase luminescence, concentration not given here; parasite load remaining: stronger effect = lower value; viability: measured here: HepG2 viability without parasites.
On to `Nc1cccc(-c2cc3c(Oc4cccc(O)c4)ncnc3[nH]2)c1`, for which the viability stood at 64.3% and the parasite load remaining was 28.2% (inactive).

For the compound `COc1cc2ncnc(Nc3cccc(Cl)c3)c2cc1OC`, the viability stood at 78.3% and the parasite load remaining is 63.9% (inactive).

For the compound `Nc1ccn([C@@H]2O[C@H](CO)[C@@H](O)C2(F)F)c(=O)n1`, the viability amounted to 190% and the parasite load remaining is 8.34% (inactive).

A further test can be described thus: growth inhibition of DIPG glioma cells, dose response, cell-based, SU-DIPG-XVII, MIPE5.0, CellTiter-Glo, qHTS (AID 1347060).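 For AC50: cells exposed to compound for 48 hours before viability readout.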 To be noted: SU-DIPG-XVII viability, CellTiter-Glo ATP luminescence. (In general: ATP-based viability assays read luminescence as a measure of living cells.)
As for `Clc1ccc2ncc(-c3cccc(NC4CNC4)n3)n2c1`, the call was inactive.

In the case of `CC[C@H](CC#N)OC(=O)N[C@@H](C)c1cccc(NC(=O)Nc2ccc(-c3cnco3)c(OC)c2)c1`, the AC50 is 0.525 µM (active).

With `N#C/C(=C1/Nc2ccccc2S1)c1ccnc(OCc2ccc(CN3CCOCC3)cc2)n1`, the concentration at half-maximal activity (AC50) is 14.8 µM (active).

As for `CN1c2ccccc2C(=O)N2CCc3c([nH]c4ccccc34)C21` (configuration not stated), the concentration at half-maximal activity (AC50) is 2.95 µM (active).

With `O=c1ccn([C@@H]2O[C@H](CO)[C@@H](O)[C@@H]2F)c(=O)[nH]1`, the compound was called inactive.

Regarding `CCNC(=O)Nc1ccc(-c2nc3c(c(N4CCOC[C@@H]4C)n2)CCN(C2COC2)C3)cc1`, the concentration at half-maximal activity (AC50) was 2.95 µM (active).

For `O=C(Nc1nc2cccc(-c3ccc(CN4CCS(=O)(=O)CC4)cc3)n2n1)C1CC1`, the AC50 is 14.8 µM (active).

As to `CNC(=O)c1cc(Oc2ccc(NC(=O)Nc3ccc(Cl)c(C(F)(F)F)c3)c(F)c2)ccn1`, the AC50 was 16.6 µM (active).

`C[C@@H]1Cc2c([nH]c3ccccc23)[C@@H](c2c(F)cc(/C=C/C(=O)O)cc2F)N1CC(C)(C)F`: the compound was classed as inactive.

Regarding `CCCc1cc(C)[nH]c(=O)c1CNC(=O)c1cc(-c2ccnc(N3CCN(C)CC3)c2)cc2c1cnn2C(C)C`, the call was inactive.

For the compound `O=C1[C@H](Cc2ccc(O)cc2)N2C(=O)CCN(C(=O)NCc3ccccc3)[C@H]2CN1Cc1cccc2ccccc12`, the AC50 is 4.17 µM (active).

Take `CC(C)=CCC/C(C)=C/CC/C(C)=C/CSc1ccccc1C(=O)O`: the compound was called inactive.

Regarding `Cc1cc(O)c(-c2ccc([C@@H](C)CN)cc2)c2c1[nH]c(=O)c1sccc12`, the concentration at half-maximal activity (AC50) is 0.118 µM (active).

For `O=C(O)/C(S)=C/c1ccc(I)cc1`, the compound was called inactive.

Turning to `Nc1cccc(-c2cc3c(Oc4cccc(O)c4)ncnc3[nH]2)c1`, the concentration at half-maximal activity (AC50) was 1.66 µM (active).

On to `COC1=C2C[C@H](C)C[C@H](OC)[C@H](O)[C@@H](C)/C=C(/C)[C@H](OC(N)=O)[C@@H](OC)/C=C\C=C(\C)C(=O)NC(=CC1=O)C2=O`, for which the AC50 was 0.235 µM (active).

As to `COc1ccc(-c2cc3nccn3c(Nc3ncccc3C(N)=O)n2)cc1OC`, the AC50 was 11.8 µM (active).

Regarding `CO[C@@H]1[C@@H](O)[C@H](O)[C@@H](n2c3c(Cl)cccc3c3c4c(c5c6cccc(Cl)c6[nH]c5c32)C(=O)NC4=O)O[C@H]1CO`, the AC50 was 0.105 µM (active).

Turning to `c1ccc(-c2cc(CCC3CCNCC3)c3ccccc3n2)cc1`, the half-maximal activity concentration (AC50) was 23.5 µM (active).

For `OCCn1cc(-c2ccc3c(c2)CC/C3=N\O)c(-c2ccncc2)n1`, the AC50 was 14.8 µM (active).

Regarding `CN(C)CC(=O)N1CCC(c2ccc(NC(=O)c3ncc(C#N)[nH]3)c(C3=CCCCC3)c2)CC1`, the AC50 is 23.5 µM (active).

In the case of `Nc1ncc(C(=O)NC2CN(C(=O)C3CC3)C2)c2ccc(-c3cccc(F)c3)nc12`, the result was inactive.

Consider `CCC(=C/[C@H](C)C/C=C/C(C)=C/[C@@H](C)C(=O)[C@@H](C)[C@H](O)[C@@H](C)C/C(C)=C/C(=O)O)/C=C/[C@@H]1OC(=O)C=C[C@@H]1C`, for which the AC50 was 0.00296 µM (active).

Consider `N#Cc1ccc(COC[C@H]2O[C@@H](n3c(NCc4ccc(Cl)c(Cl)c4)nc4c(N)ncnc43)[C@H](O)[C@@H]2O)cc1`, for which the AC50 was 14.8 µM (active).

For `CC(C)(O)CC(=O)NCCn1ccc2ncnc(Nc3ccc(Oc4cccc(C(F)(F)F)c4)c(Cl)c3)c21`, the AC50 is 18.6 µM (active).

In the case of `CNc1nccc(-c2cccnc2Oc2cc(C(=O)Nc3cccc(C(F)(F)F)c3)ccc2C)n1`, the concentration at half-maximal activity (AC50) is 3.72 µM (active).

Turning to `CC[C@@H]([C@H](C)O)n1ncn(-c2ccc(N3CCN(c4ccc(OCC5CO[C@@](Cn6cncn6)(c6ccc(F)cc6F)C5)cc4)CC3)cc2)c1=O` (some centres not stated), the concentration at half-maximal activity (AC50) is 18.6 µM (active).

For `Cc1cc(-c2nc3cc(F)ccc3s2)ccc1NC(=O)[C@@H](N)CCCCN`, the AC50 is 20.9 µM (active).

Consider `CNc1nc(Nc2ccc(C(=O)N3CCOCC3)cc2OC)ncc1Cl`, for which the compound was called inactive.

In the case of `O=C(CCCCCCC(=O)Nc1ccc([C@H]2O[C@@H](CSc3nc(-c4ccccc4)c(-c4ccccc4)o3)C[C@@H](c3ccc(CO)cc3)O2)cc1)NO`, the compound was called inactive.

For `O=C(Nc1ccc(OC(F)(F)Cl)cc1)c1cnc(N2CC[C@@H](O)C2)c(-c2ccn[nH]2)c1`, the AC50 was 23.5 µM (active).
